Test systems include T-47D breast; MDA-MB-435 melanoma; SW-620 colon; MCF7 breast; HCT-116 colon; HCC-2998 colon; KM12 colon.
Test in all cases: NCI-60 one-dose screen, 48 h (100 = growth as untreated, 0 = no growth, -100 = all killed)
Common to all, as to conditions: 10 µM

The structures appear in SMILES notation. About 83,000 compounds went through this panel and 20% of them were active in at least one assay; those are over-represented in the sample as a whole.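 Plates (96-well) were seeded with cells, treated with compound at one concentration, and incubated for 48 hours before percent growth was determined.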 Unmarked numbers belong to inactive results. Calls of active or inactive are those of the source. Rule for the calls: active = growth percent below 10; inactive = the rest.

With `COC1OC(COS(=O)OC)C(O)C(O)C1OS(=O)OC` (stereo not given), the growth with T-47D breast is 110%; with MDA-MB-435 melanoma it was 105%; with SW-620 colon it was 103%; with MCF7 breast, 88.4%; in the assay with HCT-116 colon it was 105%; in the assay with HCC-2998 colon, 97.7%. Besides, in the assay with KM12 colon, the growth is 98.5%.
As for `CS(=O)(=O)c1nccc(-c2c(-c3cccc(O)c3)nc3sccn23)n1`, the growth in the assay with T-47D breast is 99%; with MDA-MB-435 melanoma, 84.6%; in the assay on SW-620 colon, 106%; in the assay on MCF7 breast it was 86.3%; in the assay on HCT-116 colon, 91%; in the assay with HCC-2998 colon, 114%. Also, the growth with KM12 colon was 96.6%.
For `COc1ccccc1N1CCCSC1=Nc1ccccc1`, the growth with T-47D breast was 107%; in the assay on MDA-MB-435 melanoma, 103%; in the assay on SW-620 colon, 103%; with MCF7 breast it was 98.6%; in the assay on HCT-116 colon, 79.2%; in the assay on HCC-2998 colon, 108%. Further, the growth with KM12 colon is 91.7%.
With `CCOC(=O)CSc1nc(-c2cc(OC)ccc2OC)cc(-c2ccc(OC)cc2)c1C#N`, the growth with T-47D breast was 65.6%; in the assay on MDA-MB-435 melanoma, 86.6%; with SW-620 colon, 92.1%; in the assay on MCF7 breast, 71.7%; in the assay on HCT-116 colon, 67.3%; in the assay on HCC-2998 colon, 85.5%. The growth in the assay with KM12 colon was 71.3%.
For the compound `Nc1ncnc2c1ncn2C1(CO)OCC(O)C(O)C1O` (stereo not given), the growth is 96.2% in the assay on T-47D breast; 107% with MDA-MB-435 melanoma; 110% with SW-620 colon; 101% in the assay on MCF7 breast; 108% in the assay on HCT-116 colon; 101% in the assay on HCC-2998 colon. Besides, in the assay with KM12 colon, the growth was 98.6%.
For the compound `CC(=O)OC1C=CC(OC(C)=O)O1` (stereo not given), the growth was 88.1% in the assay with T-47D breast; 96% with MDA-MB-435 melanoma; 82% in the assay on SW-620 colon; 87.9% with MCF7 breast; 84.3% in the assay with HCT-116 colon; 103% in the assay on HCC-2998 colon. Besides, the growth with KM12 colon was 101%.
Regarding `COc1ccc(C2CC(c3cc(OC)c(OC)c(OC)c3)=NN2)cc1` (stereo not given), the growth is 51.7% in the assay with T-47D breast; 19.9% in the assay on MDA-MB-435 melanoma; 48% with SW-620 colon; 10.2% in the assay on MCF7 breast; 53.3% in the assay on HCT-116 colon; 79.3% in the assay on HCC-2998 colon. In the assay on KM12 colon, the growth was 15.1%.
Regarding `CSc1nc2c(c(=O)n1C)CN(Cc1ccccc1)C(=O)CN2`, the growth is 95% in the assay on T-47D breast; 60% in the assay on MDA-MB-435 melanoma; 95.7% in the assay on SW-620 colon; 89.6% in the assay with MCF7 breast; 92.6% in the assay with HCT-116 colon; 85.4% in the assay with HCC-2998 colon. Further, the growth in the assay on KM12 colon is 85.7%.
Regarding `C/C=C/CSC(C)(C)C(=O)NC`, the growth with T-47D breast was 100%; in the assay with MDA-MB-435 melanoma it was 106%; with SW-620 colon, 104%; in the assay on MCF7 breast, 93.8%; in the assay with HCT-116 colon it was 91.2%; in the assay on HCC-2998 colon it was 101%. In addition, the growth in the assay on KM12 colon was 102%.
Turning to `CC(CN(C)C)Oc1ccccc1NC1=C(Cl)C(=O)C(Nc2ccccc2OC(C)CN(C)C)=C(Cl)C1=O` (stereo not given), the growth in the assay on T-47D breast was -42% (active); with MDA-MB-435 melanoma, -71% (active); in the assay on SW-620 colon, -66.5% (active); with MCF7 breast it was -47% (active); in the assay on HCT-116 colon, -70.3% (active); in the assay on HCC-2998 colon it was -87.4% (active). For the same compound, the growth with KM12 colon is -1.19% (active).
With `Cc1ccc(NCCN(C)CC(C)O)c2c(=O)c3ccc(Cl)cc3sc12` (stereo not given), the growth is 49.7% in the assay on T-47D breast; -49% (active) with MDA-MB-435 melanoma; -46.4% (active) with SW-620 colon; 17.4% with MCF7 breast; -48.8% (active) in the assay with HCT-116 colon; 18% with HCC-2998 colon. Moreover, the growth in the assay on KM12 colon is 43.7%.
Turning to `CCN(CC)CCCOc1cccc2c1C(=O)c1cccc(OCCCN(CC)CC)c1C2=O`, the growth with T-47D breast was 61.7%; in the assay with MDA-MB-435 melanoma, 39.7%; in the assay with SW-620 colon, 24.4%; with MCF7 breast it was 11.9%; with HCT-116 colon, 22.5%; with HCC-2998 colon, 57.4%. Besides, the growth in the assay with KM12 colon was 40.9%.
Take `CCN(CC)CCOc1ccc2c(c1O)C(=O)c1ccccc1C2=O`: the growth was 97.2% in the assay with T-47D breast; 94.5% in the assay with MDA-MB-435 melanoma; 67.9% in the assay on SW-620 colon; 82.1% with MCF7 breast; 44.9% with HCT-116 colon; 96.7% in the assay on HCC-2998 colon. Further, in the assay with KM12 colon, the growth is 98%.
For `CCOC(=O)C1=CSC2=NC3=C(CCC/C3=C\c3cc(OC)c(OC)c(OC)c3)C(c3cc(OC)c(OC)c(OC)c3)N12` (stereo not given), the growth is 88.9% in the assay on T-47D breast; 21% with MDA-MB-435 melanoma; 44.9% in the assay on SW-620 colon; 29.9% with MCF7 breast; 19.2% in the assay on HCT-116 colon; 75.1% in the assay on HCC-2998 colon. In addition, the growth in the assay with KM12 colon was -21.8% (active).
As to `CN(C)CCN(Cc1ccccc1)c1ccc2ccccc2n1`, the growth with T-47D breast was 86.3%; in the assay with MDA-MB-435 melanoma, 94.4%; in the assay with SW-620 colon, 91.8%; with MCF7 breast, 86.7%; with HCT-116 colon it was 90.4%; in the assay with HCC-2998 colon, 97.5%. In addition, the growth in the assay on KM12 colon is 101%.
As for `Cc1ccc(-n2nnnc2N)c(C)c1`, the growth in the assay with T-47D breast is 112%; in the assay on MDA-MB-435 melanoma it was 102%; in the assay on SW-620 colon, 96%; in the assay on MCF7 breast, 95.9%; in the assay with HCT-116 colon it was 98.7%; in the assay with HCC-2998 colon, 95%. Besides, the growth in the assay with KM12 colon was 108%.
`CC(=O)Oc1cc(OC(C)=O)c2ccccc2c1OC(C)=O`: the growth in the assay with T-47D breast is 61.4%; in the assay on MDA-MB-435 melanoma, -57.4% (active); with SW-620 colon, 91.9%; in the assay on MCF7 breast, 56.8%; in the assay on HCT-116 colon, 80.1%; in the assay on HCC-2998 colon, 110%. In the assay with KM12 colon, the growth is 90.6%.
Consider `CC(=O)OC/C=C(/C)C[P+](c1ccccc1)(c1ccccc1)c1ccccc1`, for which the growth was 14.4% in the assay with T-47D breast; 53.3% with MDA-MB-435 melanoma; 53.6% in the assay on SW-620 colon; 33.3% in the assay with MCF7 breast; 26% in the assay with HCT-116 colon; 80.4% with HCC-2998 colon. Besides, the growth with KM12 colon was 33.3%.
`N#CCc1csc(Cc2ccccc2)n1`: the growth with T-47D breast was 103%; in the assay on MDA-MB-435 melanoma, 111%; with SW-620 colon, 103%; in the assay with MCF7 breast, 90.1%; with HCT-116 colon, 106%; with HCC-2998 colon, 104%. Also, in the assay with KM12 colon, the growth is 101%.
Turning to `Cc1ccc(C2NC(=S)N3C(c4ccc(C)cc4)NC(=S)N23)cc1` (stereo not given), the growth in the assay on T-47D breast was 47.3%; with MDA-MB-435 melanoma, -35% (active); with SW-620 colon, 29.2%; in the assay on MCF7 breast it was 10.5%; in the assay with HCT-116 colon, 1.28% (active); in the assay on HCC-2998 colon it was 47%. Also, the growth with KM12 colon was 8.36% (active).
In the case of `CCn1cc(C(=O)O)c(=O)c2cc(F)c(N3CCNCC3)cc21`, the growth is 124% with T-47D breast; 107% with MDA-MB-435 melanoma; 103% in the assay on SW-620 colon; 107% in the assay with MCF7 breast; 115% in the assay with HCT-116 colon; 110% with HCC-2998 colon. Moreover, the growth in the assay on KM12 colon was 103%.
In the case of `Nc1nc(N)c(N)c(Nc2ccc(CCO)cc2)n1`, the growth with T-47D breast is 102%; in the assay on MDA-MB-435 melanoma, 104%; in the assay on SW-620 colon it was 94%; in the assay on MCF7 breast, 105%; with HCT-116 colon, 104%; with HCC-2998 colon, 106%. Moreover, the growth in the assay with KM12 colon is 101%.
With `COc1cc(-c2nn(-c3cccc(NC(=O)CCN4CCN(c5ccccc5)CC4)c3)cc2-c2ccncc2)ccc1Cl`, the growth is 17.5% in the assay with T-47D breast; 16.8% with MDA-MB-435 melanoma; 24.5% in the assay with SW-620 colon; 12.6% in the assay with MCF7 breast; 11.8% in the assay with HCT-116 colon; 28.5% in the assay on HCC-2998 colon. The growth in the assay with KM12 colon was 13.3%.
Turning to `Nc1nccc(OCCO)n1`, the growth is 94.1% in the assay with T-47D breast; 104% in the assay on MDA-MB-435 melanoma; 107% with SW-620 colon; 91.2% with MCF7 breast; 97.8% with HCT-116 colon; 97.4% in the assay on HCC-2998 colon. Also, the growth in the assay on KM12 colon was 97.8%.
As for `CC1(C)N=C(N)N=C(N)N1c1cccc(C#N)c1`, the growth is 99.7% with T-47D breast; 36.2% with MDA-MB-435 melanoma; 29.9% in the assay with SW-620 colon; 52% in the assay on MCF7 breast; 17.1% in the assay with HCT-116 colon; 58.4% with HCC-2998 colon. In addition, the growth with KM12 colon was 47.7%.

These data come from PubChem BioAssay (NCI).
